According to the supplement of paper PMC11402862:

Test system: PPARgamma LBD (GAL4 fusion)
Test: luciferase reporter transactivation, fold of solvent control; higher = stronger receptor activation
Conditions: HEK293T, exposure time: 24 h
Procedure: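 HEK293T cells were transiently transfected with a GAL4-DBD fused to the ligand-binding domain of a human nuclear receptor (PPARα, PPARγ, PPARδ, FXR, LXRα, PXR, RARα or CAR), the GAL4-(UAS)5-TK firefly luciferase reporter and a Renilla luciferase normalisation plasmid. Cells were exposed to compound for 24 h in 0.5% DMSO. Firefly/Renilla luciferase was expressed as fold of the solvent control (=1). Values are the mean of 2-3 biological replicates; receptor agonists were used as positive controls.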

Structure (SMILES)	luciferase reporter transactivation (concentration: 1 µM)	luciferase reporter transactivation (concentration: 5 µM)	luciferase reporter transactivation (concentration: 10 µM)	luciferase reporter transactivation (concentration: 25 µM)	luciferase reporter transactivation (concentration: 50 µM)	luciferase reporter transactivation (concentration: 100 µM)	luciferase reporter transactivation (concentration: 250 µM)	luciferase reporter transactivation (concentration: 500 µM)	luciferase reporter transactivation (concentration: 2.5 µM)
O=C(O)C(F)(F)C(F)(F)F [perfluoropropanoic acid]	1.14	1.11	1.23	1.18	1.29	1.32	1.27	1.33	–
NS(=O)(=O)C(F)(F)C(F)(F)C(F)(F)C(F)(F)C(F)(F)C(F)(F)C(F)(F)C(F)(F)F [perfluorooctane sulfonamide]	0.722	1.08	1.01	–	–	1.18	–	–	1.1
